# Data: PubChem BioAssay (NCI)
# About 79,000 compounds went through this panel and 15% of them were active in at least one assay; those are over-represented in the sample as a whole. Unmarked numbers belong to inactive results. The source made the active and inactive calls. Cut-off read from the data, not from the text of the source: active = growth inhibition above about 70%; inactive = the rest. *1 amine or outer side, *2 acyl side, *3 side chain or, on linkers, in order; H or OH if unused. Where a SMILES comes first, the peptide text is derived from it. [ ]: non-standard residue; d: D form. The star is where a group is joined. X5 = CCC(=O)CC1CC(C)CC(C(=O)[*:2])N1[*:1]; X4 = CCCCCCCCC(C)C(=O)*; Aib = CC(C)(N)C(=O)O; X6 = CC(CN(C)CCO)N*
# What was measured:
# [1] = NCI Yeast Anticancer Drug Screen. Data for the rad50 strain (AID 155);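 note: 0% = growth of vehicle-only cultures of the same strain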; conditions: S. cerevisiae rad50 strain growth inhibition, active compounds read high
# Procedure, shortened: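 Cells are treated with compound, grown, and their growth is then scored against vehicle-only cultures of the same repair-deficient yeast strain.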
# [2] = NCI Yeast Anticancer Drug Screen. Data for the mec2-1 strain (AID 157); conditions: S. cerevisiae mec2-1 strain, active compounds read high
# Procedure, shortened: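 mec2-1 yeast strain, carrying an alteration in DNA damage repair or cell cycle control, was exposed to compounds; growth inhibition was measured relative to vehicle-treated controls.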
# [3] = NCI Yeast Anticancer Drug Screen. Data for the sgs1 mgt1 strain (AID 161);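 note: 0% = growth of cultures given vehicle only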; conditions: S. cerevisiae sgs1 mgt1 strain, active compounds read high
# Procedure, shortened: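 This yeast growth screen uses a strain with defined DNA-repair lesions; compound-treated growth is compared with vehicle-treated growth.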
# [4] = NCI Yeast Anticancer Drug Screen. Data for the cln2 rad14 strain (AID 165);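 note: 0% = growth equal to vehicle treated cultures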; conditions: S. cerevisiae cln2 rad14 strain, active compounds read high
# Procedure, shortened: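 Yeast carrying cln2 and rad14 alterations (cell cycle control and DNA damage repair) were exposed to compounds. Growth inhibition was measured against vehicle-treated controls.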
# [5] = NCI Yeast Anticancer Drug Screen. Data for the bub3 strain (AID 167); conditions: S. cerevisiae bub3 mutant strain, active compounds read high
# Procedure, shortened: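 Part of a panel of yeast mutants defective in DNA damage repair or cell cycle regulation. Each strain is grown with compound, and inhibition is calculated relative to solvent-treated cultures.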
# [6] = NCI Yeast Anticancer Drug Screen. Data for the mlh1 rad18 strain (AID 175); conditions: S. cerevisiae mlh1 rad18 strain growth inhibition, active compounds read high
# Procedure, shortened: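 Growth inhibition of the yeast strain was measured after compound exposure and expressed relative to vehicle-treated controls. The strain carries defined defects in DNA damage repair.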
# [7] = at 5.0 µM (retest, dose inferred, filed as 0.5)
# [8] = at 50.0 µM (retest, dose inferred, filed as 5.0)
SMILES,"growth inhibition [1, 7]","growth inhibition [1, 8]",growth inhibition ([1]; at 50.0 µM),"growth inhibition [2, 7]","growth inhibition [2, 8]",growth inhibition ([2]; at 50.0 µM),"growth inhibition [3, 7]","growth inhibition [3, 8]",growth inhibition ([3]; at 50.0 µM),"growth inhibition [4, 7]","growth inhibition [4, 8]",growth inhibition ([4]; at 50.0 µM),"growth inhibition [5, 7]","growth inhibition [5, 8]",growth inhibition ([5]; at 50.0 µM),"growth inhibition [6, 7]","growth inhibition [6, 8]",growth inhibition ([6]; at 50.0 µM)
C[n+]1ccccc1C[n+]1ccccc1,4%,28%,67.4%,5%,17%,36.1%,1%,35%,66.8%,6%,14%,-10.1%,2%,20%,26.2%,15%,17%,53.9%
CCCCCCCCC(C)C(=O)N1CCCC1C(=O)N1C(CC(=O)CC)CC(C)CC1C(=O)NC(C)C(=O)NC(C)(C)C(=O)NC(C)(C)C(=O)NC(C(=O)NC(C)C(=O)NC(C)(C)C(=O)NC(C)(C)C(=O)NC(C)CN(C)CCO)C(C)CC (configuration not stated) (X4-P[X5]A[Aib][Aib]IA[Aib][Aib]-X6; configuration not given here),98% (active),100% (active),91.6% (active),99% (active),100% (active),93.5% (active),99% (active),100% (active),92.8% (active),99% (active),99% (active),90.9% (active),99% (active),99% (active),92.4% (active),99% (active),99% (active),89.7% (active)
O=C(O)CCCOc1cc(-c2ccccc2F)nc2cc3c(cc12)OCO3,11%,36%,76.8% (active),3%,31%,80.8% (active),13%,27%,71% (active),5%,46%,71.3% (active),9%,47%,77.9% (active),7%,52%,54%
COc1cc(/C=C/C(=O)CC(=O)/C=C/c2ccc(O)c(OC)c2)ccc1O,55%,95% (active),83.8% (active),74% (active),93% (active),87.1% (active),20%,89% (active),88% (active),15%,88% (active),84.3% (active),27%,80% (active),83.7% (active),55%,91% (active),85.5% (active)
COc1ccc(/C=C2/C(=O)ON=C2C)cc1,12%,10%,76% (active),5%,41%,45.8%,-6%,29%,41.8%,-12%,26%,46%,11%,23%,88.5% (active),11%,12%,23.7%
CN(C)c1ccc(/C=C/c2sc3ccc4ccccc4c3[n+]2C)cc1,97% (active),96% (active),89.1% (active),99% (active),98% (active),89.7% (active),100% (active),98% (active),90.2% (active),99% (active),97% (active),89.5% (active),99% (active),97% (active),89.8% (active),98% (active),97% (active),89.2% (active)
O=C(CCl)N1c2ccccc2Sc2c1ccc1ccccc21,25%,90% (active),82.7% (active),39%,90% (active),63.9%,47%,94% (active),90.6% (active),20%,69%,19.8%,56%,91% (active),72.2% (active),46%,90% (active),83.4% (active)
CCOC(=O)C1(C)CCCC1N (configuration not stated),-1%,52%,-37.3%,2%,93% (active),-35%,-4%,42%,-17.6%,21%,94% (active),53.1%,14%,98% (active),-5.45%,14%,82% (active),15.7%
N#CCc1cccc2ccccc12,3%,6%,13.7%,1%,10%,-16.8%,0%,4%,-14.2%,-2%,3%,-17.1%,0%,-4%,-9.9%,5%,10%,5%
CC(=O)C1Cc2ccccc2C1=O (configuration not stated),4%,83% (active),-9.4%,3%,44%,42.2%,0%,91% (active),41.1%,1%,50%,-13.1%,3%,93% (active),9%,4%,90% (active),71.8% (active)
CC(C)(C)N/N=C(/Cc1nc2c3c(ccc2[nH]c1=O)C(=O)c1ccccc1C3=O)C(=O)NC1=C(Cl)C(=O)c2ccccc2C1=O,27%,91% (active),82.8% (active),0%,62%,46.6%,27%,77% (active),67.8%,-24%,39%,21.7%,13%,83% (active),67.1%,21%,79% (active),42.4%
COc1c(/C=C/C=O)cc2c(c1OC)OCO2,26%,73% (active),-1.75%,17%,40%,-6.3%,31%,57%,19.1%,27%,50%,20.4%,21%,54%,13.5%,25%,61%,-11.8%
O=Nc1ccc2ccccc2c1O,-3%,64%,85.7% (active),3%,88% (active),89.8% (active),-6%,37%,86.8% (active),25%,63%,58.5%,3%,93% (active),89.5% (active),14%,93% (active),84% (active)
Oc1ccccc1N=Cc1ccccc1,23%,75% (active),61%,13%,35%,44.2%,21%,29%,60.6%,12%,45%,19.5%,56%,86% (active),77.5% (active),41%,81% (active),72.5% (active)
c1ccc(-c2cccc(-c3ccccn3)n2)nc1,93% (active),99% (active),99.4% (active),74% (active),99% (active),99.7% (active),91% (active),99% (active),99.5% (active),81% (active),99% (active),99.1% (active),96% (active),99% (active),99.2% (active),83% (active),99% (active),99.5% (active)
O=C1/C(=C/c2ccccn2)CCc2ccccc21,30%,94% (active),84.7% (active),17%,95% (active),89.5% (active),11%,85% (active),83.4% (active),32%,92% (active),46.2%,-8%,98% (active),89.4% (active),-15%,97% (active),84.2% (active)
COc1cc(-c2ccc(-[n+]3nc(-c4ccc([N+](=O)[O-])cc4)nn3-c3ccc([N+](=O)[O-])cc3)c(OC)c2)ccc1-[n+]1nc(-c2ccc([N+](=O)[O-])cc2)nn1-c1ccc([N+](=O)[O-])cc1,95% (active),94% (active),89.5% (active),98% (active),98% (active),91.4% (active),94% (active),96% (active),90.2% (active),96% (active),97% (active),88.5% (active),97% (active),97% (active),90.2% (active),97% (active),96% (active),90% (active)
Cc1cc(C(=C2C=CC(=Nc3ccccc3)C=C2)c2ccc(Nc3ccccc3)cc2)ccc1N,6%,60%,43.8%,7%,82% (active),88.4% (active),-5%,79% (active),65.3%,-8%,69%,25.5%,30%,75% (active),83.3% (active),13%,71% (active),-23.6%
Cc1cc(C)c([I+]c2c(C)cc(C)cc2C)c(C)c1,10%,95% (active),57.8%,20%,97% (active),73.4% (active),9%,95% (active),60.6%,16%,97% (active),56.6%,52%,98% (active),60%,16%,72% (active),71% (active)
